# Experimental data from paper PMC7862700, “An all-to-all approach to the identification of sequence-specific readers for epigenetic DNA modifications on cytosine”.
# Columns and labels:
# Assay in all cases: DAPPL (digital affinity profiling via proximity ligation, sequencing); 10 mM Tris-HCl pH 7.5, 50 mM NaCl, 1 mM DTT, 4% glycerol, room temperature, 30 min; GST-TFs on glutathione beads, 16-mer random dsDNA library, 0.1% formaldehyde crosslink after washing; high values mean tight binding
# FEV = target: T1, FEV (Homo sapiens, UniProt Q99581 1-238); settings: protein: recombinant; tags: N-terminal GST; dsDNA, one strand shown
# T1 sequence: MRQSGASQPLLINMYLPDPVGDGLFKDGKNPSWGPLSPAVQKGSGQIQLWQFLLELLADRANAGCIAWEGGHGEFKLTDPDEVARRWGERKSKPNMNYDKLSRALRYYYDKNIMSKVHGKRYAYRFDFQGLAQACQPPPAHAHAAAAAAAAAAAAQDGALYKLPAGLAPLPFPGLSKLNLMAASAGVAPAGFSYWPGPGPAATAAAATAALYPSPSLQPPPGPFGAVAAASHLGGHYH
# Method in brief: (§1)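 After expression in yeast as GST fusions, human transcription factors were bound to glutathione beads, DNA-barcoded and mixed with a tag-only sample. The pools were incubated with 200 nmole of a 16-mer random double-stranded DNA library in Tris/NaCl/DTT/glycerol buffer (30 min, room temperature), washed and crosslinked with 0.1% formaldehyde. Proximity ligation with BsaI/T4 ligase ran for 1 h at 37 °C, before PCR amplification and sequencing on an Illumina NextSeq500. Binding signal is a hexamer's read frequency for a factor divided by its frequency for the tag-only sample.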
# ETV5 = ETV5 (Homo sapiens, UniProt P41161 1-510); settings: protein: recombinant; tags: N-terminal GST; dsDNA, one strand shown
# Method in brief: as §1
# HSF1 = HSF1 (Homo sapiens, UniProt Q00613 1-529); settings: protein: recombinant; tags: N-terminal GST; chain copies: 3; dsDNA, one strand shown
# Method in brief: as §1
# SPIC = target: T2, SPIC (Homo sapiens, UniProt Q8N5J4 1-248); settings: protein: recombinant; tags: N-terminal GST; dsDNA, one strand shown
# T2 sequence: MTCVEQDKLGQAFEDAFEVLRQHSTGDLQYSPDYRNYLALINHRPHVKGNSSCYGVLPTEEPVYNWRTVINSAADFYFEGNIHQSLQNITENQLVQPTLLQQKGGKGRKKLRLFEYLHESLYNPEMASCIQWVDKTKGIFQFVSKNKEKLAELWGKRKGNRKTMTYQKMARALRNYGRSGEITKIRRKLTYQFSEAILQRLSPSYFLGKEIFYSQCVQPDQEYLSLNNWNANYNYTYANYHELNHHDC
# Method in brief: as §1
# ELF4 = ELF4 (Homo sapiens, UniProt Q99607 1-663); settings: protein: recombinant; tags: N-terminal GST; dsDNA, one strand shown
# Method in brief: as §1
# ELK4 = target: T3, ELK4 (Homo sapiens, UniProt P28324-2 1-405); settings: protein: recombinant; tags: N-terminal GST; dsDNA, one strand shown
# T3 sequence: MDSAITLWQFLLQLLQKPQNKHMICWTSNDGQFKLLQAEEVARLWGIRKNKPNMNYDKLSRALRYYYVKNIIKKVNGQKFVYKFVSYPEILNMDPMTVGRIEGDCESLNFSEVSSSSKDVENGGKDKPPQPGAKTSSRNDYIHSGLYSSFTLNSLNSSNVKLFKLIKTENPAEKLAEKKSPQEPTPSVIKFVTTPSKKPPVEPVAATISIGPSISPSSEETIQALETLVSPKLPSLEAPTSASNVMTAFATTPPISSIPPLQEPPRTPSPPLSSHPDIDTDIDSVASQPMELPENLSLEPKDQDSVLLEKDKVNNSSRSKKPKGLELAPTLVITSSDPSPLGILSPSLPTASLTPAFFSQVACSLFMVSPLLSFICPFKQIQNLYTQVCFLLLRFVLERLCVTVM
# Method in brief: as §1
# ETV2 = target: T4, ETV2 (Homo sapiens, UniProt O00321 1-342); settings: protein: recombinant; tags: N-terminal GST; dsDNA, one strand shown
# T4 sequence: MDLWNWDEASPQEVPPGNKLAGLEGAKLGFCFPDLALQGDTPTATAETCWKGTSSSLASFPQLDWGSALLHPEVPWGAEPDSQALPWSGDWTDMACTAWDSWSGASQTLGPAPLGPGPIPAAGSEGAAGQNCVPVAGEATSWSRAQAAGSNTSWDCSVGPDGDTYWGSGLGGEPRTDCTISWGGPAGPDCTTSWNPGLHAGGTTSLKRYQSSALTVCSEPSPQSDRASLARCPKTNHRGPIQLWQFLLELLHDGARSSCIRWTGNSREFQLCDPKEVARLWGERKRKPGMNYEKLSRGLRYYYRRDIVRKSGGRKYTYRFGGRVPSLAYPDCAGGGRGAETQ
# Method in brief: as §1
# ELF3 = target: T5, ELF3 (Homo sapiens, UniProt P78545 1-371); settings: protein: recombinant; tags: N-terminal GST; dsDNA, one strand shown
# T5 sequence: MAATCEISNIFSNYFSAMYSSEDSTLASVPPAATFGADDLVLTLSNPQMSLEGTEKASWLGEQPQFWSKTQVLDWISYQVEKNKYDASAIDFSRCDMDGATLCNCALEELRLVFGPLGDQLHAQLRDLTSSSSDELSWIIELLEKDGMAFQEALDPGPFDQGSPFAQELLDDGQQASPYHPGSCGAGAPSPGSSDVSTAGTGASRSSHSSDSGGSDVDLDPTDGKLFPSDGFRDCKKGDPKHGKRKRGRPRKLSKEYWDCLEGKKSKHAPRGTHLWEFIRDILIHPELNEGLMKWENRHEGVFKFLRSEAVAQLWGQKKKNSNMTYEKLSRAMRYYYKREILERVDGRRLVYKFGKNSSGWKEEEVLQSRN
# Method in brief: as §1
# CRX = CRX (Homo sapiens, UniProt O43186 1-299); settings: protein: recombinant; tags: N-terminal GST; dsDNA, one strand shown
# Method in brief: as §1
# ETV1 = ETV1 (Homo sapiens, UniProt P50549 1-477); settings: protein: recombinant; tags: N-terminal GST; dsDNA, one strand shown
# Method in brief: as §1
# ERF = target: T6, ERF (Homo sapiens, UniProt P50548 1-548); settings: protein: recombinant; tags: N-terminal GST; dsDNA, one strand shown
# T6 sequence: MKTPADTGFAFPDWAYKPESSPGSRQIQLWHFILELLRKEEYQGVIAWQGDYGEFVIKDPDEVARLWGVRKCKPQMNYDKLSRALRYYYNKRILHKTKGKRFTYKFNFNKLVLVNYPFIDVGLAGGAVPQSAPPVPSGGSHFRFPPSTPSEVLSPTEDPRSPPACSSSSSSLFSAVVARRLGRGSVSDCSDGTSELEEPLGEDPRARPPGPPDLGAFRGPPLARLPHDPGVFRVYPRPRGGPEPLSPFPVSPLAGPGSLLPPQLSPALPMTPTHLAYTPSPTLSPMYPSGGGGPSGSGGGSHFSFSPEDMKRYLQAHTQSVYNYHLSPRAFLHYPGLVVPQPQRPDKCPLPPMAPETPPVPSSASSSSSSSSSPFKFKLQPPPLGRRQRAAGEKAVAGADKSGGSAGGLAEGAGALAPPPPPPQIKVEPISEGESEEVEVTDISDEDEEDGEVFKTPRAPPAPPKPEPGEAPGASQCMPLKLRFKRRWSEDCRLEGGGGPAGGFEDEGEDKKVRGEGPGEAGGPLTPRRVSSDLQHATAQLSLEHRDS
# Method in brief: as §1
# ETV3L = target: T7, ETV3L (Homo sapiens, UniProt Q6ZN32 1-361); settings: protein: recombinant; tags: N-terminal GST; dsDNA, one strand shown
# T7 sequence: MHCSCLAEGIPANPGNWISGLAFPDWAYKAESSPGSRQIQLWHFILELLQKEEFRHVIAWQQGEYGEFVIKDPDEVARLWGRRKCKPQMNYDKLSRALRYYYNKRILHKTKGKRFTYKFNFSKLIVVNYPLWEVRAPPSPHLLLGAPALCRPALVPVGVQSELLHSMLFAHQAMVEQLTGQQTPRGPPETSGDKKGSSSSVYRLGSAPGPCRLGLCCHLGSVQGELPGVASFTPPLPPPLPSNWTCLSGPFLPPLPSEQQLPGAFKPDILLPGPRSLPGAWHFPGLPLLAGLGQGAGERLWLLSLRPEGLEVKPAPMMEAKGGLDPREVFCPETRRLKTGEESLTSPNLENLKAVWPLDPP
# Method in brief: as §1
# ETS2 = target: T8, ETS2 (Homo sapiens, UniProt P15036 1-469); settings: protein: recombinant; tags: N-terminal GST; dsDNA, one strand shown
# T8 sequence: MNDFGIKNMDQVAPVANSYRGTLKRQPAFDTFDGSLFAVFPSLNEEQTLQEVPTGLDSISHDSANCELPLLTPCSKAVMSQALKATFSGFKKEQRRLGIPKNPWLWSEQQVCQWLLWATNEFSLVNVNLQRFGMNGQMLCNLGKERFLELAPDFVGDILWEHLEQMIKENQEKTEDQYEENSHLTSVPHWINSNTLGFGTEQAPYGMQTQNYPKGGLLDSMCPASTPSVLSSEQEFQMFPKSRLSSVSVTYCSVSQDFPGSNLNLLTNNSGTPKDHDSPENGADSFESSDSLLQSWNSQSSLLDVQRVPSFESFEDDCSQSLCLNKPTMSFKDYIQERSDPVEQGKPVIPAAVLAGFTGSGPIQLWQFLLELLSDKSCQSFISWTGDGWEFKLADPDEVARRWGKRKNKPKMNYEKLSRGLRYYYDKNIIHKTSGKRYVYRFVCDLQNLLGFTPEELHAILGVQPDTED
# Method in brief: as §1
# SPDEF = target: T9, SPDEF (Homo sapiens, UniProt O95238 1-335); settings: protein: recombinant; tags: N-terminal GST; dsDNA, one strand shown
# T9 sequence: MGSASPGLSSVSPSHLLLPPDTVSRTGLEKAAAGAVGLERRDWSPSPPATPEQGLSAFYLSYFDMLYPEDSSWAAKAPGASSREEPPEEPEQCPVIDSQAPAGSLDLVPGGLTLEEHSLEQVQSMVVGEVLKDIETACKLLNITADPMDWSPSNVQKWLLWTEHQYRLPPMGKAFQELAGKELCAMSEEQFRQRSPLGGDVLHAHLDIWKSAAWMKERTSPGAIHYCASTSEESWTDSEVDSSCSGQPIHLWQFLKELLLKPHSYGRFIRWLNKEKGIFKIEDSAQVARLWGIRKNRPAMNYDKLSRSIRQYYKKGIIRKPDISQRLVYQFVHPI
# Method in brief: as §1
# ETV7 = target: T10, ETV7 (Homo sapiens, UniProt Q9Y603 1-341); settings: protein: recombinant; tags: N-terminal GST; dsDNA, one strand shown
# T10 sequence: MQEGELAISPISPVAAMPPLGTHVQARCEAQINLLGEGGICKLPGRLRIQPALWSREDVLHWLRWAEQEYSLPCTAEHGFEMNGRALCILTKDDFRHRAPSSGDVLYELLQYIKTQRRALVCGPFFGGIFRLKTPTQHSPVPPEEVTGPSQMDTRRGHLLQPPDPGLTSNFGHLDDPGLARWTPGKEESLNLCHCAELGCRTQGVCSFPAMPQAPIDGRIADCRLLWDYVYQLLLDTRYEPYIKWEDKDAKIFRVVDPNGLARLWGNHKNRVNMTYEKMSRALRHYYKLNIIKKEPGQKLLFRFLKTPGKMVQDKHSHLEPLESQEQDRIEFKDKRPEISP
# Method in brief: as §1
# ELF5 = target: T11, ELF5 (Homo sapiens, UniProt Q9UKW6-2 1-255); settings: protein: recombinant; tags: N-terminal GST; dsDNA, one strand shown
# T11 sequence: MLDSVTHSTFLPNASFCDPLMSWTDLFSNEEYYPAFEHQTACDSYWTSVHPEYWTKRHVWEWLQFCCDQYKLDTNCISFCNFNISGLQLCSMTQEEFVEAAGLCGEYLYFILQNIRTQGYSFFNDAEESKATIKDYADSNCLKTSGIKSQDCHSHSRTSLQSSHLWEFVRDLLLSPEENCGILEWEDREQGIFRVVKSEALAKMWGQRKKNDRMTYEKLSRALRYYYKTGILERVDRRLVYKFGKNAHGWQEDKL
# Method in brief: as §1
# ETV3 = target: T12, ETV3 (Homo sapiens, UniProt P41162-2 1-143); settings: protein: recombinant; tags: N-terminal GST; dsDNA, one strand shown
# T12 sequence: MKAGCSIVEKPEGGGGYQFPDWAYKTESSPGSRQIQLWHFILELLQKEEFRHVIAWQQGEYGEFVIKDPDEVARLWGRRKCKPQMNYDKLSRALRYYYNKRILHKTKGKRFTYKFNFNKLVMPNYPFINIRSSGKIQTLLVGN
# Method in brief: as §1
# ETV6 = ETV6 (Homo sapiens, UniProt P41212 1-452); settings: protein: recombinant; tags: N-terminal GST; dsDNA, one strand shown
# Method in brief: as §1
# Chain of CRX (O43186 whole entry): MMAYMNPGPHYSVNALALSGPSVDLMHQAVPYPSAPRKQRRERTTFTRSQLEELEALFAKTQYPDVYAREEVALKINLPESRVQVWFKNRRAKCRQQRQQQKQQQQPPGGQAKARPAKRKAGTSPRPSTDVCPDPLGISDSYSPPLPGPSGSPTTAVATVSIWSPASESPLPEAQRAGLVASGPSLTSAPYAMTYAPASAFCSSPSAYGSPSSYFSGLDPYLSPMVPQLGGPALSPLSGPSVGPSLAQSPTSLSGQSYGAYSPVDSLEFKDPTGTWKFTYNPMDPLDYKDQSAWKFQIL
# Chain of ETV5 (P41161 whole entry): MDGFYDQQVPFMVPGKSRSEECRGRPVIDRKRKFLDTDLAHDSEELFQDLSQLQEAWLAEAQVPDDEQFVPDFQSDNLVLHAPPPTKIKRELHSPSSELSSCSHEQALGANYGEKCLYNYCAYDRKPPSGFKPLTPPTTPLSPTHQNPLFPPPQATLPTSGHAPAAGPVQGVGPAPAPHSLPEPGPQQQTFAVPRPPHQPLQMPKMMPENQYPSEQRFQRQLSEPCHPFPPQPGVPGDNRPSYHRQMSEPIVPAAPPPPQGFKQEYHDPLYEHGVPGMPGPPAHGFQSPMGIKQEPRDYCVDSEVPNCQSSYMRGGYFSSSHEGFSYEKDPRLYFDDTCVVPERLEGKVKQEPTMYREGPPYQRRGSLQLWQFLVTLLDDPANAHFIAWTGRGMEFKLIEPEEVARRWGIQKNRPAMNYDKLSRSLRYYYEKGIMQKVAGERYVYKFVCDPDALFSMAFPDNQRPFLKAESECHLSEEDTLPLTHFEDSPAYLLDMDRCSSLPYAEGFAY
# Chain of ETV6 (P41212 whole entry): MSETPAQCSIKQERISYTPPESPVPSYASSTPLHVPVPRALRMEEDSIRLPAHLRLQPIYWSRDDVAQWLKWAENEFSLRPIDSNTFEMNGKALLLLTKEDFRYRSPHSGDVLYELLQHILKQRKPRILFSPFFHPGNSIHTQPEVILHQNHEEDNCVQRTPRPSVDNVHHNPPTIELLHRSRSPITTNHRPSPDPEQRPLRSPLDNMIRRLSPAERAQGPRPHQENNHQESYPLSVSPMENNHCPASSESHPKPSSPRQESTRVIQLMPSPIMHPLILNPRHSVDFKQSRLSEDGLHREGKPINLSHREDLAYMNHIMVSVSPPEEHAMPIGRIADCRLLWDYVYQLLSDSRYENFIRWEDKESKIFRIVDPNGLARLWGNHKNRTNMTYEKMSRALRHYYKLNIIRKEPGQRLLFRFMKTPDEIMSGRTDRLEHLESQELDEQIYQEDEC
# Chain of ETV1 (P50549 whole entry): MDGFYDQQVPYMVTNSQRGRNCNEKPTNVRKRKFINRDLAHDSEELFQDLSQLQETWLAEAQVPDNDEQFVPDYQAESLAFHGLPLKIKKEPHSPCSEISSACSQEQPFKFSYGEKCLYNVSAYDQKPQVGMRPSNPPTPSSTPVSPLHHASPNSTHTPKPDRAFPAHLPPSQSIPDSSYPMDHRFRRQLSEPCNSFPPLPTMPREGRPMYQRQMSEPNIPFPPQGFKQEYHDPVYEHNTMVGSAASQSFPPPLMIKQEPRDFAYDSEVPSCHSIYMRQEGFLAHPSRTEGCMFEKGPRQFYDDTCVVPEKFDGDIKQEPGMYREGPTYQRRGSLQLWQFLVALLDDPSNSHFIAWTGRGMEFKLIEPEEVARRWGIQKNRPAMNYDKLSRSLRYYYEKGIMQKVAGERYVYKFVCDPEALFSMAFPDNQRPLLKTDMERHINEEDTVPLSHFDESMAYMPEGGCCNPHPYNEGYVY
# Chain of HSF1 (Q00613 whole entry): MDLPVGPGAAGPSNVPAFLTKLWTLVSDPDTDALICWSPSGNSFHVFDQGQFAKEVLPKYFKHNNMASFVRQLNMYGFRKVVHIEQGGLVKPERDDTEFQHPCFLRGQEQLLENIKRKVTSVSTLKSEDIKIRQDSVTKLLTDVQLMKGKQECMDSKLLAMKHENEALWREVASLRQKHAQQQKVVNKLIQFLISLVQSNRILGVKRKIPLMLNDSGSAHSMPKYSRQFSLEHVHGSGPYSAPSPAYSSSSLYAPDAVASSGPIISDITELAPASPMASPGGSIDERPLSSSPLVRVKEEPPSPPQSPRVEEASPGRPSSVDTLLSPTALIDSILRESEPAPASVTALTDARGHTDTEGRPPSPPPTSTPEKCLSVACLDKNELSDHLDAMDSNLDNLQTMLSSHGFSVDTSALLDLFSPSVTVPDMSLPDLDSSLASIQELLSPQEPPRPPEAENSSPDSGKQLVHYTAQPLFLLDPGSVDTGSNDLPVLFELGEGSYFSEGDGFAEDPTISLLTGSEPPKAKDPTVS
# Chain of ELF4 (Q99607 whole entry): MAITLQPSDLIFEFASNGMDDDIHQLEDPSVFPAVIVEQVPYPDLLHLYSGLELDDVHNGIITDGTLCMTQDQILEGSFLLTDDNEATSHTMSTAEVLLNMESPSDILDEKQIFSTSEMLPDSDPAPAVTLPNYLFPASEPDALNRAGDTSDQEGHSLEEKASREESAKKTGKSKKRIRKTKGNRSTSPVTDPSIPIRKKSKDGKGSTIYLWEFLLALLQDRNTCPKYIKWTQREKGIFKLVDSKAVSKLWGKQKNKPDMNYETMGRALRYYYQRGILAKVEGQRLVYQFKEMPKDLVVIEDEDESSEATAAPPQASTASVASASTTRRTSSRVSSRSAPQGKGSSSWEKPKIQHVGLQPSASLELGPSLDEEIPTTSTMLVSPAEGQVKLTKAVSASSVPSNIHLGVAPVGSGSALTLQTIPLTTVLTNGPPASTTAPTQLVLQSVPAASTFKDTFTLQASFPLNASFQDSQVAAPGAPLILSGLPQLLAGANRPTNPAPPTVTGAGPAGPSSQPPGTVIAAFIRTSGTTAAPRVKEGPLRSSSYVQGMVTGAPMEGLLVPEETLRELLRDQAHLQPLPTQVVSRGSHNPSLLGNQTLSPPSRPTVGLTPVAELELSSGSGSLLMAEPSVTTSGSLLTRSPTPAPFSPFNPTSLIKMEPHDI
sequence,measurement,setting,value
ATTATT,binding signal,FEV,"1.15 fold enrichment (6-mer frequency, TF over GST control)"
same,binding signal,ETV5,"1.17 fold enrichment (6-mer frequency, TF over GST control)"
same,binding signal,HSF1,"1.8 fold enrichment (6-mer frequency, TF over GST control)"
same,binding signal,SPIC,"1.2 fold enrichment (6-mer frequency, TF over GST control)"
same,binding signal,ELF4,"1.24 fold enrichment (6-mer frequency, TF over GST control)"
same,binding signal,ELK4,"1.23 fold enrichment (6-mer frequency, TF over GST control)"
same,binding signal,ETV2,"1.11 fold enrichment (6-mer frequency, TF over GST control)"
same,binding signal,ELF3,"1.1 fold enrichment (6-mer frequency, TF over GST control)"
same,binding signal,CRX,"2.37 fold enrichment (6-mer frequency, TF over GST control)"
same,binding signal,ETV1,"1.29 fold enrichment (6-mer frequency, TF over GST control)"
same,binding signal,ERF,"1.11 fold enrichment (6-mer frequency, TF over GST control)"
same,binding signal,ETV3L,"1.17 fold enrichment (6-mer frequency, TF over GST control)"
same,binding signal,ETS2,"1.16 fold enrichment (6-mer frequency, TF over GST control)"
same,binding signal,SPDEF,"1.11 fold enrichment (6-mer frequency, TF over GST control)"
same,binding signal,ETV7,"1.25 fold enrichment (6-mer frequency, TF over GST control)"
same,binding signal,ELF5,"1.15 fold enrichment (6-mer frequency, TF over GST control)"
same,binding signal,ETV3,"1.18 fold enrichment (6-mer frequency, TF over GST control)"
same,binding signal,ETV6,"1.13 fold enrichment (6-mer frequency, TF over GST control)"
